PubChem BioAssay AID493170 (National Center for Advancing Translational Sciences (NCATS), 2011)
Records with an inconclusive call do not appear. The source made the active and inactive calls. Calls come from the whole dose curve; as a rule, active = well fitted inhibition curve with a large enough effect; inconclusive = small, poorly fitted or top-dose-only effect, or effect the other way; inactive = flat fitted curve, though single readings scatter.

Biological target: Ubiquitin carboxyl-terminal hydrolase 2 (Homo sapiens) (UniProt O75604)
Experiment: Ub-rhodamine 110 based assay for inhibitors Ubiquitin-specific Protease USP2a; note: nearly all actives have a fitted effect of over 50% in size
Settings: USP2a Ub-rhodamine110 cleavage, fluorescence; series mostly up to 38.3 µM; activity change, negative = inhibition: at the top concentration
Summary of the method: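 Kinetic fluorescence (485/531 nm) read each minute over 7 min after adding Ub-Rhod110 (150 nM final) to USP2a (5 nM final). The enzyme had 30 min RT exposure to compounds beforehand in Tris pH 8.0 buffer with CaCl2, CHAPS and beta-ME.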
% is set by controls: 0 for no effect and ±100 for the full control effect; potency is the fitted concentration of half-maximal effect.

Ubiquitin carboxyl-terminal hydrolase 2 (Homo sapiens), sequence (O75604 whole entry, looked up): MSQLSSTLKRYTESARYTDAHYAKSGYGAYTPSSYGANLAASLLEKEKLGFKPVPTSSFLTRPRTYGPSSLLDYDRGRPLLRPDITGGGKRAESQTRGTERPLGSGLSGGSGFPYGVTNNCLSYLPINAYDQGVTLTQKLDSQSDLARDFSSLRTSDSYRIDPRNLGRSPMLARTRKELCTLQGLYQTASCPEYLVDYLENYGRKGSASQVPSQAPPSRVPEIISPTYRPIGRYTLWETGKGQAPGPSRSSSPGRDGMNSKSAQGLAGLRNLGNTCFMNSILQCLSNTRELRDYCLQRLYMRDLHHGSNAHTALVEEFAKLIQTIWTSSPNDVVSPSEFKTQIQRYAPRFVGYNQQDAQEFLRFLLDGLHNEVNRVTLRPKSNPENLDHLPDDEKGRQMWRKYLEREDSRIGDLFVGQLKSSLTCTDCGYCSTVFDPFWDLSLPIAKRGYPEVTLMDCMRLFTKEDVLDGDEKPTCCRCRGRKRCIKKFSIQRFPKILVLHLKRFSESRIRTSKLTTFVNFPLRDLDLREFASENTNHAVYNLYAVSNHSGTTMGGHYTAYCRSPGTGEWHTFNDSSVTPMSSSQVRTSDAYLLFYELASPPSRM

Activity change, negative = inhibition, inactive:
C=CC[C@H](CC(=O)OC(C)(C)C)C(=O)OC[C@@H]1CCCN1C(=O)[C@H](CC=C)CC(=O)N[C@H](CO)Cc1ccccc1 0.806%, Cc1ccc(C(=O)COC(=O)CNC(=O)CN2C(=O)c3ccccc3C2=O)cc1 -12.6%, CCCNC(=O)CS(=O)Cc1nc(-c2ccccc2C)oc1C (centres undefined) -6.47%, CCC(C)(C(=O)NC1CCCCC1)N(C(=O)C1CCC(=O)N1)c1ccccc1 (centres undefined) -9.98%, COCCn1nnnc1CN(CCc1ccccc1)Cc1cc2ccc(C)cc2[nH]c1=O -6.85%, COc1ccc(CN(Cc2cc3cc(C)ccc3[nH]c2=O)C(=O)N(C)C)cc1 -5.17%, O=C(Nc1cnn(Cc2ccccc2)c1)c1nc2ncccn2n1 -2.39%, COc1ccc(-c2cc(C(F)(F)F)nc(S(C)(=O)=O)n2)cc1 -4.73%, CCSc1nc(N2CCCCC2)c2c(c1C#N)CCCC2 -8.51%, Cc1ccc(NC(=O)CSc2nnc(COc3ccc(C#N)cc3)n2-c2ccccc2)cc1C -17%, O=C(N/N=C/C=C/c1ccccc1)c1ccncc1 -5.04%, COc1ccc(S(=O)(=O)N2CCCC2C(=O)NCc2cccs2)cc1 (centres undefined) -3.06%, CCOc1ccc(NC(=O)c2cccc(-n3cnnn3)c2)cc1 1.58%, COc1cccc(C(=O)NCc2ccc3[nH]c(C)cc3c2)c1 -1.49%, CC1CC(C)CN(C(=O)CSc2nnc(-c3ccc(Cl)cc3)o2)C1 (centres undefined) 1.57%, Cn1nc(CC(=O)NCc2ccc(F)cc2)c2ccccc2c1=O -3.88%, COc1cccc(N2CCN(C(=O)CN(C)S(=O)(=O)c3ccc4c(c3)CCC(=O)N4)CC2)c1 -5.91%, CC(C)(C)c1cc(Br)ccc1OCC(=O)Nc1ncn[nH]1 -0.347%, COc1ccc(S(=O)(=O)N(C)CC(=O)Nc2cccc(C(C)=O)c2)cc1Cl -5.77%, O=C(Cc1cc(=O)[nH]c(=O)[nH]1)NCC1CCCO1 (centres undefined) -10.7%, O=C(C1CCCN(S(=O)(=O)c2cccc3cccnc23)C1)N1CCN(c2ccccc2F)CC1 (centres undefined) -17.7%, Fc1ccc(-c2nnn(Cc3nc4ccccc4s3)n2)cc1 -19.1%, c1ccc(-c2nc3nc4ccccc4nc3n2Cc2ccco2)cc1 -15.9%, CCNc1sc(C(=O)c2cccs2)c(N)c1-c1nc2ccccc2s1 -4.43%, CCOC(=O)N1CCN(C(=O)CN(c2ccc(C)c(C)c2)S(=O)(=O)c2ccccc2)CC1 -0.973%, COc1cc(-c2nc(-c3ccc4c(c3)-c3ccccc3S4(=O)=O)c(-c3ccccc3)[nH]2)cc(OC)c1O -23%, COC(=O)c1cc2sc(Cl)cc2n1Cc1nc(-c2ccccc2)oc1C 0.719%, COC(=O)C1CCN(C(=O)COC(=O)CC(NC(N)=O)c2ccc(Cl)cc2)CC1 (centres undefined) -0.127%, CC(CN1CCCCC1)OC(=O)c1ccc(Cl)cc1 (centres undefined) 1.02%, Cc1ccc2c(c1)c1c3n2CCN(C(=O)Cn2c(-c4ccccc4)noc2=O)C3CCC1 (centres undefined) -9.33%, C=CCNCCOCCOc1ccccc1-c1ccccc1 -6.42%, COc1ccc(S(=O)(=O)N2CCCCC2)cc1NC(=O)Cc1c[nH]c2ccccc12 -20.6%

Potency, active:
Cc1ccc(-c2nc(N/N=C/c3ccncc3)c3ccccc3n2)cc1 11.2 µM, Cc1ccccc1NC(=O)CSc1nnc(-c2ccco2)c(-c2ccco2)n1 10 µM, Cc1cc(-c2csc(NC(=O)c3ccc(=O)[nH]c3)n2)c(C)n1Cc1ccccc1 12.6 µM, Cc1ccc(S(=O)(=O)N2[C@@H](c3ccccc3F)C(C(=O)O)=CC[C@H]2c2ccc(Cl)c(Cl)c2)cc1 11.2 µM, O=C1NC(=Nc2ccccc2)S/C1=C\C=C\c1ccco1 5.62 µM, CC(C)c1ccc(Nc2nnc(SCC(=O)c3nnc(-c4ccccc4)o3)s2)cc1 2.82 µM, COc1cccc(OC)c1-c1nn2c(-c3cc(-c4ccccc4)n[nH]3)nnc2s1 6.31 µM
